Screening results deposited in PubChem by National Center for Advancing Translational Sciences (NCATS).
IL-1B inflam inh – blocks inflammasome-driven IL-1 beta release; hit rate 4.7% among 360,000; THP-1 LPS/ATP IL-1B secretion, AlphaLISA, 16 h; stronger effect = lower value; activity change, % at 57.5 µM; in the data active = activity change below about -50%; inconclusive = mostly about -30% to -49%
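Secreted IL-1B measured by AlphaLISA bead assay after 16 h compound exposure of THP-1 cells; compounds (final up to 57.5 uM) added 1 h before LPS (250 ng/mL) and ATP (1.25 mM) stimulation; lower signal means less secretion.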
TDP1 cell noCPT – qHTS for Inhibitors of human tyrosyl-DNA phosphodiesterase 1 (TDP1): qHTS in cells in absence of CPT. DT40 Tdp1-/- hTDP1 cells, no CPT, ATP luminescence, 48 h. Potency, µM (series often up to 46.2 µM), usual class: inhibitors. hit rate 15% among 420,000; note: nearly all actives have a fitted effect of over 55% in size
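No-CPT arm: Tdp1-/-;hTDP1 DT40 cells (400/well) plus compounds, incubated ≥48 hr at 37 °C. Readout CellTiter-Glo luminescence.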
TDP1 cell CPT – DT40-hTDP1 cell growth loss with CPT. hit rate 12% among 420,000. Potency, µM (doses to about 46.2 µM), hits mostly inhibitors. AID 686979. chicken DT40 Tdp1-/-;hTDP1 cells + 20 nM CPT, ATP luminescence, 48 h; note: nearly all actives have a fitted effect of over 55% in size
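Chicken DT40 Tdp1-/- cells complemented with human TDP1, 400 cells/well, exposed to compounds plus 20 nM camptothecin for at least 48 h at 37 C; viability read as ATP content by CellTiter-Glo luminescence.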
HT1080 IDH1KD tx – HT-1080 IDH1 knockdown cell toxicity (counter line). Potency, µM (top dose mostly 46.1 µM), most hits filed as cytotoxic. HT-1080 IDH1 knockdown viability, ATP luminescence, 48 h. hit rate 2% among 360,000. AID 686971
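IDH1KD HT-1080 cells, 750/well, RPMI + 5% FBS; compound pinned after 2 h settling; 48 h, 37 °C; CellTiter-Glo luminescence; % activity normalised to DMSO and no-cell wells; curves fitted, classed by r2 and efficacy.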
HT1080-NT tox – kills 2HG-producing HT-1080-NT fibrosarcoma cells. HT-1080-NT fibrosarcoma viability, CellTiter-Glo ATP luminescence, 48 h. Potency, µM (titrated, usually from 46.1 µM), most hits filed as cytotoxic. hit rate 1.6% among 360,000. AID 686970;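 note: NT is the 2HG producing partner of a matched IDH1 knockdown line; nearly all actives have a fitted effect of over 55% in size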
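Luminescent CellTiter-Glo readout after 48 hours of compound exposure at 37 degrees C defined viability of HT-1080-NT cells. Activity was normalized to DMSO wells and cell-free media wells; concentration-response curves were fitted and assigned curve classes.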
Of the large screens only hits and unclear results are named; the others gave an inactive call. Most compounds without a hit are left out; they make up all but 19% or so of the library. Unless noted, calls come from the whole dose curve; as a rule, active = well fitted curve in the direction sought with a large enough effect; inconclusive = small, poorly fitted or top-dose-only effect, or another doubt; inactive = no such curve, though single readings can be large; an effect the other way counts as inactive or inconclusive.

Nc1c(C(=O)CSc2nc3ccccc3o2)c(=O)[nH]c(=O)n1C1CC1	TDP1 cell noCPT inconclusive, TDP1 cell CPT inconclusive, HT1080 IDH1KD tx inconclusive
Cn1ncc([N+](=O)[O-])c1C(=O)N/N=C/c1ccc(F)cc1	none
COc1cc(CNCCO)cc(Cl)c1OCc1ccccc1Cl	IL-1B inflam inh -90.8, TDP1 cell noCPT inconclusive, TDP1 cell CPT inconclusive, HT1080 IDH1KD tx inconclusive, HT1080-NT tox inconclusive
COC(=O)c1ccc2cc(OC)cc([N+](=O)[O-])c2n1	none
COC(CNC(=O)C(=O)NCC1CCCN1S(=O)(=O)c1cccs1)OC (centres undefined)	none
COCC(=O)N1CCC2(CCN(Cc3ccccc3)CC2)CC1	none (no result: IL-1B inflam inh, HT1080 IDH1KD tx, HT1080-NT tox)
CC1CCN(C(=O)CSc2nc(C3CC3)nc3ccccc23)CC1	IL-1B inflam inh inconclusive, TDP1 cell noCPT inconclusive, TDP1 cell CPT inconclusive
CC(=O)N(C)c1ccc(N=C2C(=O)Nc3ccccc32)cc1	none
O=C(NC1CCCC1)C(c1ccccc1)N(Cc1ccc2c(c1)OCO2)C(=O)Cc1cccs1 (centres undefined)	TDP1 cell noCPT inconclusive, TDP1 cell CPT inconclusive
CCOC1=C2CN(S(=O)(=O)c3ccc(C)cc3)[C@H](c3ccccc3)C[C@@H]2N(S(=O)(=O)c2ccc(Br)cc2)[C@H](c2ccccc2)C1	TDP1 cell noCPT 12µM, TDP1 cell CPT inconclusive
CCOc1ccc(/C=N/NC(=O)c2nnn(-c3nonc3N)c2CN(C)C2CCCCC2)cc1	none
Cc1csc(NC(C)c2nc3cc(Cl)c(Cl)cc3n2CCCO)n1 (centres undefined)	TDP1 cell CPT inconclusive
O=C(O)c1cccc(N/N=C/c2sc(N3CCOCC3)nc2-c2ccccc2)c1	none
CC(NC(=O)C(=O)Nc1c2c(nn1-c1ccccc1)CSC2)c1ccccc1 (centres undefined)	TDP1 cell noCPT 21µM, TDP1 cell CPT 15µM (no result: IL-1B inflam inh, HT1080 IDH1KD tx, HT1080-NT tox)
COCCN(C(=O)Cc1cccs1)C(C(=O)NCc1ccc(OC)cc1)c1ccc(C)cc1 (centres undefined)	TDP1 cell noCPT inconclusive, TDP1 cell CPT inconclusive
CCOC(=O)c1cc2c(c(-c3ccccc3)n1)[C@@H](CCO)N(S(=O)(=O)C(C)(C)C)C2	none
O=C(O)c1ccccc1NS(=O)(=O)c1ccc(NNC(=S)Nc2ccc(OC(F)F)cc2)c([N+](=O)[O-])c1	IL-1B inflam inh -51, TDP1 cell CPT inconclusive
Cc1ccc(S(=O)(=O)CCC(=O)Nc2ccc(F)cc2)cc1	none
O=[N+]([O-])c1ccc(C(O)C(CO)NC(=S)Nc2ccccc2)cc1 (centres undefined)	TDP1 cell noCPT inconclusive, TDP1 cell CPT 16µM
Cc1ccc(C(=O)CN2CCN(c3ccccn3)CC2)c(C)c1	none
CC1(OC(=O)C2CCCC2)C(=O)C=C2C=C(c3ccsc3)N(C3CCCCC3)C=C2C1=O (centres undefined)	TDP1 cell noCPT 21µM, TDP1 cell CPT 21µM
CCCC(=O)c1ccc(N2CCN(C(=O)c3ccc(Br)cc3)CC2)c(F)c1	TDP1 cell noCPT 7.3µM, TDP1 cell CPT 23µM
COc1ccc(CCN2C(=O)c3[nH]nc(-c4ccccc4O)c3C2c2cccc(Cl)c2)cc1 (centres undefined)	TDP1 cell noCPT 21µM, TDP1 cell CPT 23µM, HT1080 IDH1KD tx 12µM, HT1080-NT tox 23µM
COC(=O)c1ccc2nc(-c3ccc(OC)c(OC)c3)c(Cc3ccc(OC)cc3C)n2c1	TDP1 cell noCPT 26µM, TDP1 cell CPT inconclusive, HT1080 IDH1KD tx inconclusive
COc1ccccc1NC(=O)c1cc(S(=O)(=O)NCCC2=CCCCC2)ccc1F	TDP1 cell noCPT inconclusive, TDP1 cell CPT 23µM (no result: IL-1B inflam inh, HT1080 IDH1KD tx, HT1080-NT tox)
Cc1nc(-c2ccc(Cl)cc2)sc1C1(C)CC(c2cccc(F)c2)=NO1 (centres undefined)	none
COc1ccc(C(=O)/C=C/Nc2ccc(NC(C)=O)cc2)cc1OC	TDP1 cell noCPT inconclusive, TDP1 cell CPT 16µM, HT1080 IDH1KD tx inconclusive, HT1080-NT tox inconclusive
COc1cccc(-c2ccnc(-n3ncc(C(=O)NCC4(N5CCCCC5)CCCC4)c3C)n2)c1	none (no result: IL-1B inflam inh, HT1080 IDH1KD tx, HT1080-NT tox)
CCCNC(=O)C1(C)CCCN(Cc2ccc(-c3ccccc3)cc2)C1 (centres undefined)	IL-1B inflam inh inconclusive, TDP1 cell noCPT 5.8µM, TDP1 cell CPT 6.5µM, HT1080 IDH1KD tx inconclusive, HT1080-NT tox inconclusive
CCCNC(=O)C1(C)CCCN(Cc2cc(-c3ccccc3)n(C)n2)C1 (centres undefined)	TDP1 cell noCPT inconclusive, TDP1 cell CPT 16µM
O=S(=O)(c1ccc(F)cc1)N1CCN(c2nc(-c3cccs3)nc3ccccc23)CC1	TDP1 cell noCPT inconclusive, TDP1 cell CPT inconclusive (no result: IL-1B inflam inh)
O=C1CC(c2ccccc2)Cc2[nH]c(=O)c(-c3nc(-c4ccc(Cl)cc4)cs3)cc21 (centres undefined)	TDP1 cell noCPT 0.651µM, TDP1 cell CPT 0.581µM (no result: IL-1B inflam inh, HT1080 IDH1KD tx, HT1080-NT tox)
Cc1ccc(S(=O)(=O)N2CCN(C(=O)C(C)Cn3cncn3)CC2)cc1 (centres undefined)	none
CC(C)c1cccc(C(C)C)c1NC(=O)CN(C)C1CCS(=O)(=O)C1 (centres undefined)	none
CCOC(=O)c1ccc(NC(=O)c2nc[nH]c2C(=O)N[C@H](C)CO)cc1	none
CN(C)CCNC(=O)COc1ccc(C23CC4CC(CC(C4)C2)C3)cc1	IL-1B inflam inh -59, TDP1 cell noCPT 21µM, TDP1 cell CPT 26µM, HT1080 IDH1KD tx inconclusive, HT1080-NT tox inconclusive
CSCCC(NC(=O)c1ccco1)C(=O)N1CCN(c2ccccc2O)CC1 (centres undefined)	TDP1 cell noCPT inconclusive
CCN(CC)c1ccc(/C=C/c2ccncc2)cc1	TDP1 cell noCPT 0.32µM, TDP1 cell CPT 0.18µM (no result: IL-1B inflam inh, HT1080 IDH1KD tx, HT1080-NT tox)
CC(C)CNC(=O)c1ccc(C2SCC(=O)N2Cc2ccccc2)cc1 (centres undefined)	TDP1 cell noCPT 16µM, TDP1 cell CPT inconclusive
Cc1ccc(NC(=S)/C(C#N)=C2/Nc3ccccc3S2)cc1	TDP1 cell noCPT 23µM, TDP1 cell CPT 29µM, HT1080-NT tox inconclusive
Cc1ccc(-n2c(COc3ccccc3)n[nH]c2=S)cc1	none
CCCCn1c(N)c(N(CCOC)C(=O)CSc2nnc(-c3ccco3)n2CC)c(=O)[nH]c1=O	none
O=S(=O)(c1ccc(-c2ccccc2)cc1)N1CCCCC1	TDP1 cell CPT inconclusive
Cc1ccc(OCCOCCn2ccnc2)c(Br)c1	TDP1 cell noCPT 23.1µM
O=C(NCc1ccccc1)C(c1ccccc1)N(Cc1ccc2c(c1)OCO2)C(=O)Cc1cccs1 (centres undefined)	TDP1 cell noCPT 23.1µM, TDP1 cell CPT inconclusive
Cc1ccc(C=Nc2ccccc2C(=O)Nc2ccccc2)cc1	TDP1 cell noCPT 12µM, TDP1 cell CPT inconclusive
OC1c2cc(Cl)ccc2-c2c(Cl)cc(Cl)cc21 (centres undefined)	TDP1 cell noCPT inconclusive, TDP1 cell CPT inconclusive, HT1080-NT tox inconclusive
COCC(=O)N1CCCC(C(=O)c2ccc(-c3ccccc3)c(F)c2)C1 (centres undefined)	TDP1 cell noCPT 15µM, TDP1 cell CPT 21µM
COc1ccc(C(=O)Nc2ccc3oc(-c4ccc5ccccc5c4)nc3c2)cc1Br	TDP1 cell noCPT 18µM, TDP1 cell CPT 18µM (no result: IL-1B inflam inh, HT1080 IDH1KD tx, HT1080-NT tox)
CC(C)NC(=O)C1CCN(C2CCN(C(=O)c3scc4c3CCCC4)CC2)CC1	TDP1 cell noCPT inconclusive, TDP1 cell CPT inconclusive
Cc1ccc(N2CC(C(=O)N3CCC(C(=O)Nc4ccc(Br)cc4)CC3)CC2=O)cc1 (centres undefined)	IL-1B inflam inh -61.2, TDP1 cell noCPT inconclusive, TDP1 cell CPT inconclusive, HT1080 IDH1KD tx inconclusive
Cn1cc(C(=O)c2ccc(Cl)cc2Cl)cc1C(=O)N/N=C(\N)COc1cccc(C(F)(F)F)c1	TDP1 cell noCPT inconclusive, TDP1 cell CPT inconclusive, HT1080 IDH1KD tx inconclusive, HT1080-NT tox inconclusive
